The values below come from paper PMC11062922 (Nature Chemical Biology, 2023).

Structures are written as SMILES.

Design in all cases: species or system human, MV4-11 + K-562 + COLO205 + SK-N-BE2 + OVCAR-8
The test system of one test is ACVR1B. Conditions: read-out: apparent Kd; compound concentrations:100 nM and 1000 nM (sheet 'Samples'); n = 1.
Another test concerns NQO2. Conditions: read-out: apparent Kd; compound concentrations:100 nM and 1000 nM (sheet 'Samples'); n = 1.
The next test has as its system PIP4K2C. The note with it: read-out: apparent Kd; compound concentrations:100 nM and 1000 nM (sheet 'Samples'); n = 1.
The test system of a further test is TGFBR1. Conditions: read-out: apparent Kd; compound concentrations:100 nM and 1000 nM (sheet 'Samples'); n = 1.
In another test the test system is DDR1. Conditions: read-out: apparent Kd; compound concentrations:100 nM and 1000 nM (sheet 'Samples'); n = 1.
The subject of a further test is DDX3X;DDX3Y. Conditions: read-out: apparent Kd; compound concentrations:100 nM and 1000 nM (sheet 'Samples'); n = 1.
A further test relates to MAPK10. Conditions: read-out: apparent Kd; compound concentrations:100 nM and 1000 nM (sheet 'Samples'); n = 1.
Another test relates to MAPK14. Conditions: read-out: apparent Kd; compound concentrations:100 nM and 1000 nM (sheet 'Samples'); n = 1.
The test system of the next test is MAPK9. The note with it: read-out: apparent Kd; compound concentrations:100 nM and 1000 nM (sheet 'Samples'); n = 1.
Another test concerns MAPKAPK2. Conditions: read-out: apparent Kd; compound concentrations:100 nM and 1000 nM (sheet 'Samples'); n = 1.
The test system of the next test is NLK. Conditions: read-out: apparent Kd; compound concentrations:100 nM and 1000 nM (sheet 'Samples'); n = 1.
In the next test the test system is ACVR2B. Conditions: read-out: apparent Kd; compound concentrations: 100 nM and 1000 nM (sheet 'Samples'), CATDS: 4.2186627256430298E-2; n = 1.
The subject of a further test is ADCK3. Conditions: read-out: apparent Kd; compound concentrations: 100 nM and 1000 nM (sheet 'Samples'), CATDS: 4.2636301284937402E-2; n = 1.
For the next test, the system named is AKT2. Conditions: read-out: apparent Kd; compound concentrations: 100 nM and 1000 nM (sheet 'Samples'), CATDS: 3.8315298656597697E-2; n = 1.
The test system of another test is CDC42BPB. The note with it: read-out: apparent Kd; compound concentrations: 100 nM and 1000 nM (sheet 'Samples'), CATDS: 4.17361912468606E-2; n = 1.
A further test relates to CDC42BPG. Conditions: read-out: apparent Kd; compound concentrations: 100 nM and 1000 nM (sheet 'Samples'), CATDS: 4.6703461081502903E-2; n = 1.
A further test relates to CDK13. Conditions: read-out: apparent Kd; compound concentrations: 100 nM and 1000 nM (sheet 'Samples'), CATDS: 3.8824736575062302E-2; n = 1.
Another test concerns CDKL5. The note with it: read-out: apparent Kd; compound concentrations: 100 nM and 1000 nM (sheet 'Samples'), CATDS: 4.2225060915193902E-2; n = 1.
Another test deals with CIT. Conditions: read-out: apparent Kd; compound concentrations: 100 nM and 1000 nM (sheet 'Samples'), CATDS: 9.7052908053400402E-2; n = 1.
The next test relates to CSNK1A1. The note with it: read-out: apparent Kd; compound concentrations: 100 nM and 1000 nM (sheet 'Samples'), CATDS: 4.3314802328408702E-2; n = 1.
Another test concerns CSNK1D. Conditions: read-out: apparent Kd; compound concentrations: 100 nM and 1000 nM (sheet 'Samples'), CATDS: 5.2512295854069302E-2; n = 1.
The next test has as its system CSNK1E. Conditions: read-out: apparent Kd; compound concentrations: 100 nM and 1000 nM (sheet 'Samples'), CATDS: 4.5718432207302401E-2; n = 1.
Another test relates to GAK. Conditions: read-out: apparent Kd; compound concentrations: 100 nM and 1000 nM (sheet 'Samples'), CATDS: 5.0119839441511702E-2; n = 1.
The test system of a further test is MAP3K12. The note with it: read-out: apparent Kd; compound concentrations: 100 nM and 1000 nM (sheet 'Samples'), CATDS: 4.3727049359112501E-2; n = 1.
For the next test, the system named is MAP3K4. Conditions: read-out: apparent Kd; compound concentrations: 100 nM and 1000 nM (sheet 'Samples'), CATDS: 4.0498159279946502E-2; n = 1.
A further test deals with MTOR. The note with it: read-out: apparent Kd; compound concentrations: 100 nM and 1000 nM (sheet 'Samples'), CATDS: 6.6094429766625107E-2; n = 1.
For the next test, the system named is PIK3CA. The note with it: read-out: apparent Kd; compound concentrations: 100 nM and 1000 nM (sheet 'Samples'), CATDS: 0.16597567422928799; n = 1.
The subject of a further test is PRKCD. Conditions: read-out: apparent Kd; compound concentrations: 100 nM and 1000 nM (sheet 'Samples'), CATDS: 3.8004287822733102E-2; n = 1.
Another test has as its system ROCK1. Conditions: read-out: apparent Kd; compound concentrations: 100 nM and 1000 nM (sheet 'Samples'), CATDS: 9.5371648246972293E-2; n = 1.
The subject of a further test is ROCK2. The note with it: read-out: apparent Kd; compound concentrations: 100 nM and 1000 nM (sheet 'Samples'), CATDS: 9.3527332019104195E-2; n = 1.
In a further test the test system is TESK1. Conditions: read-out: apparent Kd; compound concentrations: 100 nM and 1000 nM (sheet 'Samples'), CATDS: 4.6585684962704203E-2; n = 1.

As for `O=C(c1ccc(-c2cc(-c3c[nH]nc3-c3ccccn3)ccn2)cc1)N1CCCC1` [GW792479X], the potency estimated from few doses is 270 nM in the test on ACVR1B, 1390 nM in the test on NQO2, 1650 nM in the test on PIP4K2C and 118 nM in the test with TGFBR1.

With `CNc1ncc2cc(Oc3ccc(F)cc3F)c(=O)n(C)c2n1` [RO5083957-000], the potency estimated from few doses in the test on ACVR1B is 853 nM; in the test with DDR1, 958 nM; in the test on DDX3X;DDX3Y, 1740 nM; with MAPK10 it was 1750 nM; in the test with MAPK14, 618 nM; in the test with MAPK9, 1640 nM. The potency estimated from few doses is 843 nM with MAPKAPK2 and 1800 nM with NLK.

On to `Cl.Cl.NCC(NC(=O)c1cc(-c2cccnc2)c(-c2ccnc3[nH]ccc23)s1)c1ccccc1.NCC(NC(=O)c1cc(-c2cccnc2)c(-c2ccnc3[nH]ccc23)s1)c1ccccc1` (centres unmarked) [GSK1323434A], for which the potency estimated from few doses was 1740 nM with ACVR2B; 1690 nM with ADCK3; 2290 nM in the test on AKT2; 1790 nM in the test with CDC42BPB; 1340 nM in the test with CDC42BPG; 2200 nM with CDK13. Also, the potency estimated from few doses with CDKL5 was 1730 nM; in the test on CIT, 344 nM; in the test with CSNK1A1, 1620 nM; with CSNK1D, 1030 nM; in the test on CSNK1E it was 1410 nM; in the test with GAK, 1140 nM. Also, the potency estimated from few doses in the test on MAP3K12 was 1580 nM; in the test with MAP3K4 it was 1940 nM; in the test on MTOR, 653 nM; with PIK3CA, 161 nM; in the test with PRKCD, 2350 nM; in the test with ROCK1 it was 354 nM. Also, the potency estimated from few doses is 364 nM in the test with ROCK2 and 1350 nM in the test on TESK1.
